“And” between values parts separate entries of the source, which are not always exact repeats. Equal values may be shown once. The whole screen tested about 52,000 compounds, of which about 4,300 (8.3%) were called active. No stated cut-off is given here; in the data, active means survival mostly below about 52% (no sharp cut-off); inactive means mostly above about 56%. This excerpt belongs to a sample that is enriched for actives. Where a structure was tested more than once in an assay, its records may differ in their call.
Test system: DeltatarO mutant
Test: growth inhibition of S. aureus wild type versus tarO mutant, primary screen, teichoic acid synthesis inhibitors, RN4220, OD600 (AID 463173)
Conditions: OD600, 18 h, stronger effect = lower value, screened at 18.75 µg/mL (by protocol)

Structure (SMILES) | survival
Cc1cccc(Nc2nnc(-c3ccc(C)c(S(=O)(=O)NCC4CCCO4)c3)c3ccccc23)c1 (configuration not stated) | 82% (inactive)
COC(=O)CSc1ncc2c(n1)-c1ccccc1N(Cc1ccc(Cl)cc1)S2(=O)=O | 69% (inactive)
CCN(CC)CCCNC(=O)c1sc2nc3n(c(=O)c2c1C)CCCCC3 | 111% (inactive)
Nc1no[n+]([O-])c1C(=O)NCCO | 65% (inactive)
COc1ccc(-c2cc(C(=O)Nc3ccc4c(c3)OCO4)no2)cc1OC | 65% (inactive)
COc1ccc(C(C)=O)cc1CSc1nc(Nc2ccc(F)c(F)c2)c2ccccc2n1 | 25% (active)
COc1ccccc1N1CCN(C(CNC(=O)C(=O)NCCCN(C)C)c2cccnc2)CC1 (configuration not stated) | 61% (active)
CCOC(=O)c1cccc(NC(=O)CSc2nc3cc4ccccc4cc3[nH]2)c1 | 36% (active)
Cc1ccc(-c2ccc(=O)n(CC(=O)NC(C)c3ccccc3)n2)cc1 (configuration not stated) | 69% (inactive)
CCCCN(CCCC)S(=O)(=O)c1ccc2oc(C(=O)NCc3ccccc3)c(C)c2c1 | 99% (inactive)
Cn1c(=O)c2c(nc(SCC(=O)Nc3ccc(OC(F)(F)F)cc3)n2Cc2cccc(C(F)(F)F)c2)n(C)c1=O | 86% (inactive)
CCOC(=O)C(C)Sc1nc(-c2ccccc2)ccc1C#N (configuration not stated) | 82% (inactive) and -1% (active)
CCc1cccc(NC(=O)Cn2nc(-c3cc(C)ccc3C)ccc2=O)c1 | 34% (active)
CC(NC(=O)Nc1cc(Cl)ccc1Cl)c1c(-n2cccc2)sc2c1CCCC2 (configuration not stated) | 72% (inactive)
O=C(CSc1nnc(-c2ccccc2F)o1)N1CCc2ccccc21 | 100% (inactive)
COc1ccc(-c2noc(-c3ccc(N4CCCC4)c([N+](=O)[O-])c3)n2)cc1OC | 59% (inactive)
CCOc1ccc(CCNC(=O)c2sc3nc4n(c(=O)c3c2C)CCCC4)cc1 | 75% (inactive)
CCN(c1cccc(C)c1)S(=O)(=O)c1cc(Br)cc2c1N(C(C)=O)C(C)C2 (configuration not stated) | 51% (active)
COc1ccc(N2CCN(CCN3CCCCC3)CC2)cc1 | 83% (inactive)
CCCNC(=O)CSc1cn(CC(=O)N2CCCCCC2)c2ccccc12 | 84% (inactive)
Cc1cn(C(=O)c2ccccc2)c(=O)[nH]c1=O | 57% (active)
CC(C)(C)c1ccc(C(=O)NCC(=O)OCc2cc(=O)n3nc(C4CC4)sc3n2)cc1 | 85% (inactive)

Structure (SMILES) | survival
Cc1ccc(CN2CCCn3nc(C(=O)NC(C)C)cc3C2=O)cc1 | 0% (active)
CCc1ccc(NC(=O)C(CC)n2c(=O)c(-c3ccccc3NC(C)=O)nc3ccccc32)cc1 (configuration not stated) | 65% (inactive)
Cc1cc(=O)[nH]c2nnc(SCc3ccc(Cl)cc3Cl)n12 | 123% (inactive)
Cc1cccc(NC(=O)CSc2nc3n[nH]c(C)c3c(=N)n2-c2cccc(Cl)c2)c1 | 55% (inactive)
O=C(O)COc1ccccc1C1Nc2ccccc2-c2nnc(SCc3ccc(Cl)cc3)nc2O1 (configuration not stated) | 66% (inactive)
CCOC(=O)c1c(NC(=O)c2ccc(S(=O)(=O)N(CC(C)C)CC(C)C)cc2)sc2c1CCN(C(=O)OCC)C2 | 124% (inactive)
O=C(c1ccc(F)cc1)N1CCN(CCc2ccncc2)CC1 | 84% (inactive)
Cc1cccc(C)c1NC(=O)Nc1csc2c1CCCC2 | 78% (inactive)
COc1ccccc1CN1C(=O)C(=O)c2cccc(C)c21 | 103% (inactive)
Cc1ccc(C(=O)CC2(O)C(=O)N(CCc3ccccc3)c3ccc(Br)cc32)cc1 (configuration not stated) | 39% (inactive)
CN1C(=O)c2ccccc2Sc2ccc(NC(=O)NCc3ccc(Cl)cc3)cc21 | 96% (inactive)
CC(CNC(=O)c1ccc2nc(Cc3ccccc3)oc2c1)c1ccccc1 (configuration not stated) | 70% (inactive)
O=C(Cc1cccs1)Nc1ccccc1 | 70% (inactive)
CCOC(=O)c1cc(OC(=O)c2cc(OC)c(OC)c(OC)c2)n(-c2ccccc2)n1 | 54% (active)
Fc1ccc(Nc2c(-c3ccco3)nc3ccccn23)cc1 | 53% (inactive)
COc1ccccc1C(=O)Nc1nc(-c2ccccc2)ns1 | 45% (active)
Cc1cccc(CCNC(=O)C2CCCN(S(=O)(=O)c3ccc4c(c3)oc(=O)n4C)C2)c1 (configuration not stated) | 102% (inactive)
CCCCNC(=O)CCCn1c(=O)c2ccccc2n(Cc2c(C)cc(C)cc2C)c1=O | 90% (inactive)
CCN1CCN(CCCNC(=O)c2cc3c(s2)-c2c(C)cccc2OC3)CC1 | 102% (inactive)
Cc1cccc(NC(=O)c2cccc(N3CCCS3(=O)=O)c2)c1 | 78% (inactive)
CCC(C)NC(=O)c1ccc2nc(Cc3ccc(OC)cc3)oc2c1 (configuration not stated) | 76% (inactive)
CCCSc1nnc2[nH]c(=O)cc(C)n12 | 124% (inactive)

Structure (SMILES) | survival
COc1ccc(C2C(=O)N(C3CCC(C)CC3)CC(=O)N2CCC2=CCCCC2)cc1OC (configuration not stated) | -1% (active)
Cc1ccc(C(=O)c2cn(Cc3ccccc3F)c3cc4c(cc3c2=O)OCCO4)cc1 | 82% (inactive)
Cc1ccc(-c2nn(CC(=O)NC3CCCCC3)c3c2cnc2ccc(F)cc23)cc1C | 0% (active)
O=C(CSc1nc(-c2cccc(Cl)c2)nc2cc(=O)[nH]n12)Nc1ccccc1 | 71% (inactive)
Cc1noc(-c2ccc(-c3noc(-c4ccc(Cl)cc4)n3)cc2)n1 | 66% (inactive)
Cc1ccc(NC(=O)CCc2nc(-c3ccccc3F)no2)c(C)c1 | 93% (inactive)
COc1ccc(N(Cc2cccs2)C(=O)COc2ccc(C(C)C)cc2)cc1 | 80% (inactive)
CC(C)c1ccc(C(=O)Nc2ccc(-c3nc4ccccc4s3)c(Cl)c2)cc1 | 216% (inactive)
O=C(Nc1nc2n(n1)C(c1ccc(F)cc1)C=C(c1ccccc1)N2)c1cccc([N+](=O)[O-])c1 (configuration not stated) | 99% (inactive)
O=C(CSc1nnc(Cc2ccccc2)o1)N(c1ccccc1)c1ccccc1 | 78% (inactive)
C=Cc1ccc(CSc2nc(-c3ccc(Cl)cc3)nc3c2Cc2c(CO)cnc(C)c2O3)cc1 | 70% (inactive)
Cc1ccc(NC(=O)Cn2nc(Cc3ccncc3)c3ccccc3c2=O)c(Cl)c1 | 66% (inactive)
CCOc1ccc(-c2cc(-c3nc(-c4cc(OC)c(OC)c(OC)c4)no3)[nH]n2)cc1Cl | 96% (inactive)
CCc1ccc(N(CC(=O)N2CCCCC2)S(C)(=O)=O)cc1 | 105% (inactive)
COc1cccc(C(c2sc3nc(-c4ccco4)nn3c2O)N2CCCC2)c1 (configuration not stated) | 71% (inactive)
Cc1cc2ncn(CCC(=O)Nc3ccccc3F)c2cc1C | 103% (inactive)
CN(C)c1ccc(/C=C(\C#N)c2nc(-c3ccc(Cl)c(Cl)c3)cs2)cc1 | 76% (inactive)
COc1ccc2c(c1)c1c(c(=O)n(-c3cccc(C)c3)c(=O)n1Cc1cccc(Cl)c1)n2C | 84% (inactive)
CC(=O)C1=C(c2cccc([N+](=O)[O-])c2)N(C(C)=O)n2c(nnc2-c2ccc(C)cc2)S1 | 89% (inactive)
Cc1cccc(CS(=O)(=O)c2ncc(Cl)c(C(=O)Nc3nc4ccc(F)cc4s3)n2)c1 | -1% (active)
CC1CN(C(=O)CCC(=O)NCc2cccc(Cl)c2)c2ccccc2S1 (configuration not stated) | 100% (inactive)
CC1CCN(CCCNC(=O)c2cc(Sc3ccc(F)cc3)nc3ccccc23)CC1 | 68% (inactive)

Structure (SMILES) | survival
Cc1ncc(CO)c2c1Oc1nc(-c3ccc(F)cc3)nc(SCC(=O)N3CCCCC3)c1C2 | 52% (inactive)
CCc1ccc(/C=C(/C#N)c2nc(-c3ccc(C)cc3)cs2)cc1 | 8% (active)
O=C(Nc1ccc(Br)cc1F)C1CCN(c2nc3ccccc3[nH]2)CC1 | 102% (inactive)
CCOc1ccc(C2c3c(oc4ccccc4c3=O)C(=O)N2Cc2ccc3c(c2)OCO3)cc1 (configuration not stated) | 36% (active)
Cc1cc(C)c(Cn2c3ccccc3c3cnn(CC(=O)N4CCCCCC4)c(=O)c32)c(C)c1 | 9% (active)
COc1ccc(CCCc2n[nH]c(=S)o2)c(C)c1 | 94% (inactive)
CCN(CC)C(=O)c1cc(-c2ccc(Cl)cc2)on1 | 36% (active)
CCC(C)(C)n1nnnc1C(c1ccccc1)N1CCc2ccccc2C1 (configuration not stated) | 79% (inactive)
Cc1ccc(N2CC(c3nnc(Cc4ccc(F)cc4)o3)CC2=O)cc1 (configuration not stated) | 24% (active)
COc1ccc2c(c1)c1c(c(=O)n(Cc3ccccc3)c(=O)n1CC(=O)Nc1ccccc1F)n2C | 109% (inactive)
COc1ccc(NCc2cccn2-c2nnc(N3CCCCCC3)s2)cc1 | 71% (inactive)
CCN(C(=O)c1coc(=O)c2ccccc12)c1ccccc1C | 113% (inactive)
Cc1ccc(Cl)cc1NC(=O)CCCn1c(=O)c2cccn2c2ccccc21 | 61% (inactive)
CCn1cnc2cc(NCc3ccc(N(C)C)cc3)ccc21 | 72% (inactive)
Cc1cccc2cc(CN(CCO)S(=O)(=O)c3ccc(Cl)cc3)c(=O)[nH]c12 | 82% (inactive)
COc1ccc(CNC(=O)C(C)n2ccc3cc(S(=O)(=O)N4CCCC4)ccc32)cc1OC (configuration not stated) | 85% (inactive)
COCCn1c(=NC(=O)c2ccc3c(c2)OCCO3)sc2cc(C(=O)OC)ccc21 | 86% (inactive)
CCOc1cc(CNC(=O)c2ccc3c(c2)NC(=O)C2CCCCN32)cc(OCC)c1OCC (configuration not stated) | 107% (inactive)
COc1ccc(N(Cc2cc3ccccc3[nH]c2=O)C(=O)c2cccc(Cl)c2)cc1 | 87% (inactive)
CCOc1ccccc1C(=O)Nc1cc2c(cc1N1CCOCC1)n(C)c(=O)n2C | 77% (inactive)
O=S(=O)(c1ccc2nc(Nc3ccc(Br)cc3F)ccc2c1)N1CCCCC1 | 70% (inactive)

— PubChem BioAssay AID463173 (ICCB-Longwood Screening Facility, Harvard Medical School, 2010)
